In PubChem BioAssay (EPA / NIEHS):
Calls of active or inactive are those of the source. Rule for the calls: active = hit-call score of the fitted dose curve at least 0.9, where 1 is the maximum; inactive = score below 0.9.

How the values were obtained:
[1] = BSK_3C_SRB: Viability Assessment in the BioMAP Diversity Plus: 3C Assay (AID 2283023); settings: primary human endothelial cells (HUVEC);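 note: cells read 24 h after compound dosing; fitted both ways against DMSO so a hit may be signal rise or drop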
Summary of the method: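 Absorbance at 560 nm of sulforhodamine B-stained (0.1%) total protein served as a cytotoxicity readout in human umbilical vein endothelial cells, 24 h after chemical treatment. Signal was fitted bidirectionally relative to DMSO.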

[2] = BSK_3C_Vis: BioMAP Diversity Plus: 3C Assay for Morphology Visualization (AID 2283025); settings: primary human endothelial cells (HUVEC);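 note: fitted both ways so gain or loss versus DMSO counts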
Summary of the method: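 Human umbilical vein endothelial cells in the 3C system were imaged by light microscopy 24 h after chemical dosing to record cell morphology. Activity was fitted bidirectionally against DMSO as negative control and baseline; the endpoint serves as a background control.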

[3] = read-out: Pselectin, SELP (gene 6403); assay: BSK_4H_Pselectin: BioMAP Diversity Plus: 4H Assay for Pselectin Biomarker Activity (AID 2283026); settings: primary human endothelial cells (HUVEC); actives raise or lower the signal
Summary of the method: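 Primary human umbilical vein endothelial cells were exposed to test chemical for 24 h, then cell-surface P-selectin was quantified by ELISA. Activity was fitted bidirectionally against DMSO as negative control and baseline.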

[4] = BSK_4H_SRB: Viability Assessment in the BioMAP Diversity Plus: 4H Assay (AID 2283027); settings: primary human endothelial cells (HUVEC);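 note: cells exposed to compound for 24 h before staining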
Summary of the method: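 Human umbilical vein endothelial cells were dosed with chemical and, after 24 h, fixed with 10% TCA, stained with 0.1% sulforhodamine B, and read at 560 nm to give total protein as a cytotoxicity measure. Bidirectional fitting relative to DMSO control.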

[5] = BSK_BE3C_SRB: Viability Assessment in the BioMAP Diversity Plus: BE3C Assay (AID 2283028); settings: primary human bronchial epithelial cells
Summary of the method: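 Cells (human bronchial epithelial, primary) are treated with chemicals, and after 24 h the parallel cultures are fixed in 10% TCA. These are then stained with 0.1% SRB and read at 560 nm. Gain or loss of signal is fitted relative to DMSO.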

[6] = read-out: Thrombomodulin, THBD (gene 7056); assay: BSK_3C_Thrombomodulin: BioMAP Diversity Plus: 3C Assay for Thrombomodulin Biomarker Activity (AID 2283029); settings: primary human endothelial cells (HUVEC); actives raise or lower the signal
Summary of the method: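 Primary human umbilical vein endothelial cells (3C system) were exposed to chemical for 24 h, then thrombomodulin levels were measured by ELISA. Activity was fitted bidirectionally against the DMSO negative control as baseline.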

[7] = read-out: Urokinase-type plasminogen activator receptor (uPAR), PLAUR (gene 5329); assay: BSK_4H_uPAR: BioMAP Diversity Plus: 4H Assay for Urokinase-type plasminogen activator receptor (uPAR) Biomarker Activity (AID 2283030); settings: primary human endothelial cells (HUVEC); actives raise or lower the signal
Summary of the method: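 Cell-surface uPAR ELISA signal, measured 24 h after dosing human umbilical vein endothelial cells, was analyzed with bidirectional fitting relative to DMSO. Parallel SRB staining of total protein tracked overt cytotoxicity.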

[8] = read-out: Human Leukocyte Antigen - DR isotype (HLADR), HLA-DRA (gene 3122); assay: BSK_BE3C_HLADR: BioMAP Diversity Plus: BE3C Assay for Human Leukocyte Antigen - DR isotype (HLADR) Biomarker Activity (AID 2283032); settings: primary human bronchial epithelial cells; actives raise or lower the signal
Summary of the method: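 Human primary bronchial epithelial cells in the BE3C system were exposed to chemicals for 24 h, after which HLA-DR levels were quantified by ELISA. Activity was fitted bidirectionally, gain or loss of signal, against DMSO as negative control and baseline.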

[9] = read-out: Vascular cell adhesion molecule 1 (VCAM1), VCAM1 (gene 7412); assay: BSK_4H_VCAM1: BioMAP Diversity Plus: 4H Assay for Vascular cell adhesion molecule 1 (VCAM1) Biomarker Activity (AID 2283033); settings: primary human endothelial cells (HUVEC); actives raise or lower the signal;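 note: cell-surface VCAM-1 protein measured by ELISA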
Summary of the method: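 Primary human umbilical vein endothelial cells were exposed to chemicals for 24 h, after which VCAM-1 was quantified by ELISA. Responses were fitted bidirectionally against DMSO as negative control and activity baseline.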

[10] = read-out: Interferon-gamma inducible Protein 10 (IP10), CXCL10 (gene 3627); assay: BSK_BE3C_IP10: BioMAP Diversity Plus: BE3C Assay for Interferon-gamma inducible Protein 10 (IP10) Biomarker Activity (AID 2283034); settings: primary human bronchial epithelial cells; actives raise or lower the signal
Summary of the method: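 Human primary bronchial epithelial cells were exposed to chemicals for 24 hours, after which IP-10 levels were measured by ELISA. Data were fitted bidirectionally against DMSO, which served as the negative control and activity baseline.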

[11] = read-out: Monokine induced gamma interferon (MIG), CXCL9 (gene 4283); assay: BSK_BE3C_MIG: BioMAP Diversity Plus: BE3C Assay for Monokine induced gamma interferon (MIG) Biomarker Activity (AID 2283035); settings: primary human bronchial epithelial cells; actives raise or lower the signal;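 note: MIG protein measured by ELISA in BE3C cultures after 24 h of dosing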
Summary of the method: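 ELISA read-out of MIG in human lung bronchial epithelial primary cultures, 24 h post-dosing. Bidirectional curve fit vs DMSO baseline.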

[12] = read-out: Transforming growth factor beta 1 (TGFb1), TGFB1 (gene 7040); assay: BSK_BE3C_TGFb1: BioMAP Diversity Plus: BE3C Assay for Transforming growth factor beta 1 (TGFb1) Biomarker Activity (AID 2283036); settings: primary human bronchial epithelial cells; actives raise or lower the signal
Summary of the method: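 Human primary bronchial epithelial cells (BE3C system) were dosed with chemical and TGF-b1 levels measured by ELISA at 24 h. Activity was fitted bidirectionally relative to DMSO negative control as baseline.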

[13] = read-out: Plasminogen activator inhibitor-1 (PAI1), SERPINE1 (gene 5054); assay: BSK_BE3C_PAI1: BioMAP Diversity Plus: BE3C Assay for Plasminogen activator inhibitor-1 (PAI1) Biomarker Activity (AID 2283037); settings: primary human bronchial epithelial cells; actives raise or lower the signal
Summary of the method: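 Human primary bronchial epithelial cells were exposed to chemical for 24 h, then PAI-1 was quantified by ELISA. Activity was fitted bidirectionally relative to the DMSO negative control baseline.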

[14] = read-out: Urokinase-type plasminogen activator receptor (uPAR), PLAUR (gene 5329); assay: BSK_BE3C_uPAR: BioMAP Diversity Plus: BE3C Assay for Urokinase-type plasminogen activator receptor (uPAR) Biomarker Activity (AID 2283039); settings: primary human bronchial epithelial cells; actives raise or lower the signal;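 note: cells exposed to compound for one day before measurement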
Summary of the method: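 Primary human bronchial epithelial cells were dosed with chemical and harvested 24 h later; uPAR was quantified by ELISA. Activity was fitted bidirectionally against DMSO as negative control and baseline.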

[15] = read-out: Interleukin-6 (IL6), IL6 (gene 3569); assay: BSK_CASM3C_IL6: BioMAP Diversity Plus: CASM3C Assay for Interleukin-6 (IL6) Biomarker Activity for (AID 2283040); settings: primary human coronary artery smooth muscle cells; actives raise or lower the signal
[16] = read-out: Tissue plasminogen activator (tPA), PLAT (gene 5327); assay: BSK_BE3C_tPA: BioMAP Diversity Plus: BE3C Assay for Tissue plasminogen activator (tPA) Biomarker Activity (AID 2283041); settings: primary human bronchial epithelial cells; actives raise or lower the signal;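 note: tPA level quantified by ELISA one day after compound addition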
Summary of the method: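 Human primary bronchial epithelial cells were dosed with chemical and tPA biomarker levels measured by ELISA 24 hours later. Activity was fitted bidirectionally against DMSO as negative control and baseline.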

[17] = read-out: Interleukin-8 (IL8), CXCL8 (gene 3576); assay: BSK_CASM3C_IL8: BioMAP Diversity Plus: CASM3C Assay for Interleukin-8 (IL8) Biomarker Activity (AID 2283042); settings: primary human coronary artery smooth muscle cells; actives raise or lower the signal;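 note: IL-8 protein level quantified by ELISA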
[18] = read-out: urokinase plasminogen activator (uPA), PLAU (gene 5328); assay: BSK_BE3C_uPA: BioMAP Diversity Plus: BE3C Assay for urokinase plasminogen activator (uPA) Biomarker Activity (AID 2283038); settings: primary human bronchial epithelial cells; actives raise or lower the signal;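 note: uPA protein level quantified by ELISA in cell cultures; uPA read one day after compound addition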
Summary of the method: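 Bronchial epithelial cells (human, primary); chemical 24 h; uPA by ELISA; bidirectional fit vs DMSO. SRB (0.1%, after 10% TCA fixation, 560 nm) in parallel cultures for cytotoxicity.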

[19] = read-out: Vascular endothelial growth factor receptor 2 (Homo sapiens) (UniProt P35968); assay: BSK_4H_VEGFRII: BioMAP Diversity Plus: 4H Assay for Vascular endothelial growth factor receptor 2 (VEGFR2) Biomarker Activity (AID 2283031); settings: primary human endothelial cells (HUVEC); actives raise or lower the signal
Summary of the method: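 ELISA read-out of VEGFRII in primary human umbilical vein endothelium, taken 24 h after chemical treatment. Responses are expressed relative to DMSO, with bidirectional fitting.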

In the case of `CC(=O)S[C@H](C(=O)N[C@H]1Cc2ccccc2[C@H]2CCC[C@@H](C(=O)O)N2C1=O)C(C)C`, the outcome [1] is reported as “inactive”, the outcome [2] is reported as “inactive” and the outcome [3] is reported as “inactive”. The outcome [4] was “inactive”, the outcome [5] was “inactive” and the outcome [6] was “inactive”. The outcome [7] was “inactive”, the outcome [8] was “inactive” and the outcome [9] was “inactive”. For the same compound, the outcome [10] was “inactive”, the outcome [11] was “inactive” and the outcome [12] was “inactive”. The outcome [13] was “inactive”, the outcome [14] was “inactive” and the outcome [15] was “inactive”. The outcome [16] was “inactive” and the outcome [17] was “inactive”.
With `CSc1ccc(Oc2ccc(S(N)(=O)=O)cc2CN(C)C)cc1C` the outcome [1] was “inactive”, the AC50 [2] was 39 µM (active) and the outcome [3] was “inactive”. For the same compound, the outcome [4] was “inactive”, the outcome [5] was “inactive” and the outcome [6] was “inactive”. The AC50 [7] was 12.2 µM (active), the outcome [8] was “inactive” and the outcome [9] was “inactive”. The outcome [10] was “inactive”, the outcome [11] was “inactive” and the outcome [12] was “inactive”. For the same compound, the outcome [13] was “inactive”, the outcome [18] was “inactive” and the outcome [14] was “inactive”. For the same compound, the outcome [15] was “inactive”, the outcome [16] was “inactive” and the outcome [17] was “inactive”.
With `CCCC(=O)O` the outcome [1] was “inactive”, the outcome [2] was “inactive” and the outcome [3] was “inactive”. For the same compound, the outcome [4] was “inactive”, the outcome [5] was “inactive” and the outcome [6] was “inactive”. The outcome [7] was “inactive”, the outcome [19] was “inactive” and the outcome [8] was “inactive”. The outcome [9] was “inactive”, the outcome [10] was “inactive” and the outcome [11] was “inactive”. For the same compound, the outcome [12] was “inactive”, the outcome [13] was “inactive” and the outcome [14] was “inactive”. For the same compound, the outcome [15] was “inactive”, the outcome [16] was “inactive” and the outcome [17] was “inactive”.
For `Cc1cc(SC2=C(O)C[C@@](CCc3ccc(N)cc3)(C(C)C)OC2=O)c(C(C)(C)C)cc1CO`, the outcome [1] was “inactive”, the outcome [2] was “inactive” and the outcome [3] was “inactive”. For the same compound, the outcome [4] was “inactive”, the outcome [5] was “inactive” and the outcome [6] was “inactive”. For the same compound, the outcome [7] was “inactive”, the outcome [8] was “inactive” and the outcome [9] was “inactive”. The outcome [10] was “inactive”, the outcome [11] was “inactive” and the outcome [12] was “inactive”. The outcome [13] was “inactive”, the outcome [18] was “inactive” and the outcome [14] was “inactive”. The outcome [15] was “inactive”, the outcome [16] was “inactive” and the outcome [17] was “inactive”.
In the case of `c1ccc2occc2c1`, the outcome [1] is reported as “inactive”, the outcome [2] is reported as “inactive” and the outcome [3] is reported as “inactive”. The outcome [4] was “inactive”, the outcome [5] was “inactive” and the outcome [6] was “inactive”. The outcome [7] was “inactive”, the outcome [8] was “inactive” and the outcome [9] was “inactive”. The outcome [10] was “inactive”, the outcome [11] was “inactive” and the outcome [12] was “inactive”. The outcome [13] was “inactive”, the outcome [14] was “inactive” and the outcome [15] was “inactive”. For the same compound, the outcome [16] was “inactive” and the outcome [17] was “inactive”.
With `CCc1nc(N)nc(N)c1-c1ccc(Cl)cc1` the outcome [1] was “inactive”, the outcome [2] was “inactive” and the outcome [3] was “inactive”. For the same compound, the outcome [4] was “inactive”, the outcome [5] was “inactive” and the outcome [6] was “inactive”. The outcome [7] was “inactive”, the outcome [8] was “inactive” and the outcome [9] was “inactive”. For the same compound, the outcome [10] was “inactive”, the outcome [11] was “inactive” and the outcome [12] was “inactive”. For the same compound, the outcome [13] was “inactive”, the outcome [18] was “inactive” and the outcome [14] was “inactive”. For the same compound, the outcome [15] was “inactive”, the outcome [16] was “inactive” and the outcome [17] was “inactive”.
In the case of `CCCCCCCCCC[N+](C)(C)[O-]`, the outcome [1] is reported as “inactive”, the outcome [2] is reported as “inactive” and the outcome [3] is reported as “inactive”. For the same compound, the outcome [4] was “inactive”, the outcome [5] was “inactive” and the outcome [6] was “inactive”. For the same compound, the outcome [7] was “inactive”, the outcome [8] was “inactive” and the outcome [9] was “inactive”. The outcome [10] was “inactive”, the outcome [11] was “inactive” and the outcome [12] was “inactive”. For the same compound, the outcome [13] was “inactive”, the outcome [18] was “inactive” and the outcome [14] was “inactive”. The outcome [15] was “inactive”, the outcome [16] was “inactive” and the outcome [17] was “inactive”.
With `CC(=O)OCC(COC(C)=O)OC(C)=O` the outcome [1] was “inactive”, the outcome [2] was “inactive” and the outcome [3] was “inactive”. For the same compound, the outcome [4] was “inactive”, the outcome [5] was “inactive” and the outcome [6] was “inactive”. The outcome [7] was “inactive”, the outcome [8] was “inactive” and the outcome [9] was “inactive”. For the same compound, the outcome [10] was “inactive”, the outcome [11] was “inactive” and the outcome [12] was “inactive”. The outcome [13] was “inactive”, the outcome [14] was “inactive” and the outcome [15] was “inactive”. The outcome [16] was “inactive” and the outcome [17] was “inactive”.
